“And” between values parts separate entries of the source, which are not always exact repeats. Equal values may be shown once. The source made the active and inactive calls.
What was measured:
[1] = biological target: Albumin (Bos taurus) (UniProt P02769); test: compounds binding labelled BSA control protein – biochemical, small-molecule microarray, Alexa647 label, 635/667 nm fluorescence, artefact control for SMM control protein annotation, profiling panel (AID 1118); conditions: BSA-A647 binding, fluorescence 635 nm, higher = more signal;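 also: score merges 667 nm emission intensity and signal-to-noise per printed compound spot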
Chain of Albumin (Bos taurus) (P02769 whole entry, looked up): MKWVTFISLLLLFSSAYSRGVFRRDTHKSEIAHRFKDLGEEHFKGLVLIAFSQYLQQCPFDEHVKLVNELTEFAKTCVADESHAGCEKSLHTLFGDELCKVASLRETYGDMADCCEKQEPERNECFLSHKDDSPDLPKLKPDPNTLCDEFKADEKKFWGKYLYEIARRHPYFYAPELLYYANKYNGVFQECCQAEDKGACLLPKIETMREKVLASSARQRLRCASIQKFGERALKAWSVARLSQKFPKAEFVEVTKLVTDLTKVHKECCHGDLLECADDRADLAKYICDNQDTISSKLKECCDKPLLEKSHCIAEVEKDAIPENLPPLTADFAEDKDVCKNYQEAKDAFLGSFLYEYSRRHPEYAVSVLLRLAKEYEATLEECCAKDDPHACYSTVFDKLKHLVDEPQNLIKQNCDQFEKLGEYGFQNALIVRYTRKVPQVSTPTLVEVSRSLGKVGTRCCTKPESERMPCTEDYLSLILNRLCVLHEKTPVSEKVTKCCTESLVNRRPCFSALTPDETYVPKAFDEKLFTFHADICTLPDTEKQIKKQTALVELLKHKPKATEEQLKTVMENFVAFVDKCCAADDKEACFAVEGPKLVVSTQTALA

[2] = probe aXIP binding to arrayed compounds – biochemical, NeuroSMM set, 635/667 nm fluorescence, primary screen (AID 1119); conditions: small-molecule microarray, higher = more signal, called active from +8 up or from −8 down;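 also: probe is the protein aXip251-270 applied at 1 µg/mL to compound-printed slides; binding of probe to printed compounds measured as 667 nm fluorescence plus signal to noise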
[3] = probe aNOTCH3 binding on compound microarray – biochemical, small-molecule microarray, 635/667 nm fluorescence, primary screen (AID 1120); conditions: higher = more signal;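 also: probe is a biotin-tagged antibody raised against NOTCH3 rather than NOTCH3 protein; score merges spot fluorescence near 667 nm with spot signal to noise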
[4] = probe aNOTCH2 binding on compound microarray – biochemical, small-molecule microarray, 635/667 nm fluorescence, primary screen (AID 1121); conditions: higher = more signal;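 also: score merges feature fluorescence read at 667 nm with its signal to noise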
[5] = biological target: Carbonic anhydrase 2 (Homo sapiens) (UniProt P00918); test: compounds binding carbonic anhydrase 2 – biochemical, small-molecule microarray, Alexa647-labelled CAII, profiling panel (AID 1122); conditions: CAII-A647 binding fluorescence, higher = more signal
[6] = COS7 lysate on small-molecule microarray, probe aHis, 635 nm (AID 1123); conditions: COS7 cell lysate, fluorescence, higher = more signal;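 also: z-score combines 667nm fluorescence intensity with signal-to-noise per printed compound spot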
[7] = probe aLAP1 signal on lysate-treated microarray – cell lysate, small-molecule microarray, COS7 lysate, primary screen (AID 1124); conditions: probe aLAP1, fluorescence, higher = more signal;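 also: lysate comes from COS7 cells expressing LAP1 and is applied at 0.3 µg/mL; score merges spot fluorescence near 667 nm with signal-to-noise over triplicate slides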
[8] = test system: Sam68 (KHDRBS1); test: compounds binding KHDRBS1 protein – biochemical, small-molecule microarray, 635 nm fluorescence, primary screen (AID 1125); conditions: higher = more signal;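 also: score merges 667 nm channel intensity with signal to noise over triplicate slides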
[9] = test system: Chordin-like protein 2 (CHRDL2); test: compounds binding chordin-like 2 – biochemical, small-molecule microarray, 635 nm fluorescence, primary screen (AID 1126); conditions: fluorescence 635 nm, higher = more signal;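 also: printed compound slides probed with Chrdl2 protein at 4 µg/mL for 1 h at 4 C; score merges 667 nm emission intensity with signal to noise over three replicate slides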
[10] = biological target: Concanavalin-A (Canavalia ensiformis) (UniProt P02866); test: compounds binding concanavalin A lectin – biochemical, small-molecule microarray, Alexa647 label, 635 nm, artefact control for SMM control protein annotation, primary screen (AID 1127); conditions: ConA-A647 binding fluorescence, higher = more signal;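 also: z combines 667 nm emission intensity with signal-to-noise across three replicate slides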
Chain of Concanavalin-A (Canavalia ensiformis) (P02866 whole entry, looked up): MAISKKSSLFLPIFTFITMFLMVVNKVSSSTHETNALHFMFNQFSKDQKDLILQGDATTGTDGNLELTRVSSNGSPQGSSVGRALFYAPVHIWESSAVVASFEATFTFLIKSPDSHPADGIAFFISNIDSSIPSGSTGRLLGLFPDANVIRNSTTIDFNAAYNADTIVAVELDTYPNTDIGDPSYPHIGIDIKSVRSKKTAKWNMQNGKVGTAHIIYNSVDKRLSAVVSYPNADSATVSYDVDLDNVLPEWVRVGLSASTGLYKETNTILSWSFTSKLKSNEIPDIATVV

[11] = compounds binding Alexa647 anti-His antibody – biochemical, small-molecule microarray, 635 nm fluorescence, artefact control for SMM control protein annotation, primary screen (AID 1128); conditions: higher = more signal;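 also: score merges feature fluorescence with signal-to-noise for each printed compound spot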
[12] = test system: Human papillomavirus type 1a E7 protein (residues 1-88); test: HPV1a E7 small-molecule binders, primary screen, biochemical, small-molecule microarray, residues 1-88, 635 nm (AID 1129); conditions: small-molecule microarray binding, fluorescence 635 nm; higher = more signal
[13] = biological target: Focal adhesion kinase 1 (Homo sapiens) (UniProt Q05397); test: PTK2 protein binding on printed compound slides – biochemical, small-molecule microarray, 635/667 nm fluorescence, BSA, DTT, primary screen (AID 1130); conditions: 635 nm fluorescence, higher = more signal;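 also: composite of spot emission at 667 nm and signal to noise over triplicate slides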
Chain of Focal adhesion kinase 1 (Homo sapiens) (Q05397 whole entry, looked up): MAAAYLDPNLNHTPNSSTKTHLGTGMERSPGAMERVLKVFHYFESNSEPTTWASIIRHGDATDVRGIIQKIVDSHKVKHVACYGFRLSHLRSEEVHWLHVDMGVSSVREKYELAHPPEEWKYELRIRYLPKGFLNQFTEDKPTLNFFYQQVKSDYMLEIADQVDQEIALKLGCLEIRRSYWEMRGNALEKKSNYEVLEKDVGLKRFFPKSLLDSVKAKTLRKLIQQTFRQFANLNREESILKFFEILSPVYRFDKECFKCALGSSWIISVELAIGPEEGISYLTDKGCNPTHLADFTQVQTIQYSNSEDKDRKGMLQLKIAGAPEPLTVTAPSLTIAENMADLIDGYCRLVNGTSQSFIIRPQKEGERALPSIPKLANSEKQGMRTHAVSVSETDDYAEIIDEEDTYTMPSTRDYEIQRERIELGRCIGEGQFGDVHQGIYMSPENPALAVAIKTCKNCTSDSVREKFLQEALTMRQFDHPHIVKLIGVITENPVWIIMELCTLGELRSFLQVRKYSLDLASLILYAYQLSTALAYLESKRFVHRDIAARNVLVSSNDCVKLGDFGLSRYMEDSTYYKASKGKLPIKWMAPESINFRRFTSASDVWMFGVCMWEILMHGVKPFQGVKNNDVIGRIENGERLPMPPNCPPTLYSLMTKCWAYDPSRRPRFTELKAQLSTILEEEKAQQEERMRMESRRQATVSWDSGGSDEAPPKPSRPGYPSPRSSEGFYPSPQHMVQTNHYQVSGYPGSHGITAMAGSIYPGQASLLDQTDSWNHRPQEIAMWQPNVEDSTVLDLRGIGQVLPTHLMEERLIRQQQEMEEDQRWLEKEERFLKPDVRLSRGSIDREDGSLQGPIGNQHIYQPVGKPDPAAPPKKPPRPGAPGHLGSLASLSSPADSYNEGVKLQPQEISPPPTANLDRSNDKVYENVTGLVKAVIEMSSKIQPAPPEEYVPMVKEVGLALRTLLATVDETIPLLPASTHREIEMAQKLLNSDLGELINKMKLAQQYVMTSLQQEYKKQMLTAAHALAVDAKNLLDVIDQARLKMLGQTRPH

[14] = test system: Fibrinogen (Alexa647-labelled); test: Alexa647-fibrinogen binding to printed small molecules – biochemical, small-molecule microarray, 635/667 nm fluorescence, artefact control for SMM control-protein annotation, profiling panel (AID 1131); conditions: fibrinogen-A647 binding fluorescence, higher = more signal;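 also: z-score merges 667 nm fluorescence with per-spot signal-to-noise over triplicate slides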
[15] = biological target: Follistatin (Homo sapiens) (UniProt P19883); test: FST protein binding to printed compounds – biochemical, small-molecule microarray, 635/667 nm fluorescence, primary screen (AID 1132); conditions: 635 nm fluorescence, higher = more signal
Chain of Follistatin (Homo sapiens) (P19883 whole entry, looked up): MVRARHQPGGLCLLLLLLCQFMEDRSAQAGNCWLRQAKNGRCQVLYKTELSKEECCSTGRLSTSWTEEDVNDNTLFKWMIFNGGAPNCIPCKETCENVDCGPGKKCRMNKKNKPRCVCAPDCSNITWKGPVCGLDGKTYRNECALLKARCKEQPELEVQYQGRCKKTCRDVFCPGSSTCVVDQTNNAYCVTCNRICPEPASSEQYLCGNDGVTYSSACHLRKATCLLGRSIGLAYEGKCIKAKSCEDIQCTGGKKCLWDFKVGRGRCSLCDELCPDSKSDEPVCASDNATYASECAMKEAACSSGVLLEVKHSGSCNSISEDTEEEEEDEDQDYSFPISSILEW

[16] = biological target: Fibroblast growth factor 2 (Homo sapiens) (UniProt P09038); test: basic fibroblast growth factor binding to printed compounds – biochemical, small-molecule microarray, 635/667 nm fluorescence, primary screen (AID 1133); conditions: FGF2, fluorescence 635/667, higher = more signal
Chain of Fibroblast growth factor 2 (Homo sapiens) (P09038 whole entry, looked up): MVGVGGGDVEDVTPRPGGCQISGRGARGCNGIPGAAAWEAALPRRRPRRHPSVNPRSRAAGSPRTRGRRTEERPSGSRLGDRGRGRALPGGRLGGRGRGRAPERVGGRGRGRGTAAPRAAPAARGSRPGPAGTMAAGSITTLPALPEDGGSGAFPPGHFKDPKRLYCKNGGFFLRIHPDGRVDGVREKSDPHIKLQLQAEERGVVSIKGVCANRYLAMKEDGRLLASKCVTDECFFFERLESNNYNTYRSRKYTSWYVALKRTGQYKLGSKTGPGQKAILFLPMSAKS

[17] = JC-1 mitochondrial potential readout, lung cancer cells – cell-based, A549, JC-1 fluorescence, basal, 24 h, 100 nL, profiling panel (AID 1138); conditions: higher = more signal;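 also: A549 lung adenocarcinoma cells under basal conditions with no added stimulus; test concentration not given here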
[18] = test system: Lefty1; test: Lefty1 protein binding to printed compounds – biochemical, small-molecule microarray, 635/667 nm fluorescence, primary screen (AID 1139); conditions: fluorescence 635/667, higher = more signal
[19] = test system: wheat germ agglutinin (Triticum aestivum), Alexa647-labelled; test: Alexa647-WGA lectin binding to printed small molecules – biochemical, small-molecule microarray, 635/667 nm fluorescence, artefact control for SMM control-protein annotation, profiling panel (AID 1140); conditions: WGA-A647 binding, 635 nm fluorescence, higher = more signal;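 also: score merges 667 nm feature emission with signal to noise over triplicate slides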
[20] = biological target: Luciferin 4-monooxygenase (Photinus pyralis) (UniProt P08659); test: inhibition of purified Photinus pyralis luciferase – biochemical, luminescence, purified enzyme, 2006 set, primary screen (AID 1141); conditions: purified firefly luciferase, SteadyGlo luminescence, 30 min; higher = more signal, called active from +8 up or from −8 down;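 also: cell-free assay with purified firefly luciferase at 100 ng per well in PBS; test concentration not given here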
Chain of Luciferin 4-monooxygenase (Photinus pyralis) (P08659 whole entry, looked up): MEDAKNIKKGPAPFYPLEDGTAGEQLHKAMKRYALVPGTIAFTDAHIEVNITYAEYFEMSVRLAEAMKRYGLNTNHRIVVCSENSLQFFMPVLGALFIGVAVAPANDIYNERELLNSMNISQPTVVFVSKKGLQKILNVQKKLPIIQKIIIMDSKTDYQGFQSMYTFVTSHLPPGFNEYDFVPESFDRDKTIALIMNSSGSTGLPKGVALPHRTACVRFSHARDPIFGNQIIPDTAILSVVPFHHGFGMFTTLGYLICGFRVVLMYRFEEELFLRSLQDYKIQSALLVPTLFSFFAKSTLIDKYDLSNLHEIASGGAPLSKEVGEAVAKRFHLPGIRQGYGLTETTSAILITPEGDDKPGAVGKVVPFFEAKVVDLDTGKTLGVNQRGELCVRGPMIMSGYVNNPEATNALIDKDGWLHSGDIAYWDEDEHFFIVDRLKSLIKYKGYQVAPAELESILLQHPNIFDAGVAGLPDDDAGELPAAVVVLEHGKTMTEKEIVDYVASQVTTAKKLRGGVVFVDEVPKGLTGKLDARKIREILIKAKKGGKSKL

Row | Structure (SMILES) | composite z-score [1] | composite Z-score [2] | composite z-score [3] | composite z-score [4] | composite z-score [5] | composite z-score [6] | composite z-score [7] | composite z-score [8] | composite z-score [9] | composite z-score [10] | composite z-score [11] | composite z-score [12] | composite z-score [13] | composite z-score [14] | composite z-score [15] | composite z-score [16] | z-score [17] | composite z-score [18] | composite z-score [19] | z-score [20]
1 | CCCC[C@@H]1CN2[C@@H](CC[C@@H](C)[C@@H]2c2ccc(Br)cc2)C(=O)O1 | 0.604 and 0.712 | 0.548 (inactive) and 0.14 (inactive) | 0.0293 and -0.0219 | -0.104 and -0.164 | 0.284 and 0.282 | 1.22 and 0.595 | -0.0028 and 0.498 | 1.1 and 0.929 | 0.306 and 0.0739 | 0.402 and 0.987 | 2.07 and 0.917 | 1.16 and 0.572 | 0.367 and -0.0877 | 0.822 and 0.727 | 0.493 and 0.606 | 0.295 and 0.952 | -0.555 and 1.63 | 0.647 and 0.882 | 0.303 and 0.182 | 0.355 (inactive) and -0.572 (inactive)
2 | COC(=O)C1=C(C)N(Cc2ccccc2)[C@]23O[C@](C(=O)OC)(C(=O)N2[C@@H]1c1ccccc1)[C@@H](C(=O)OC)[C@H]3C(=O)OC | 0.0583 and -0.396 | -0.179 (inactive) and -0.813 (inactive) | -0.0947 and -0.0892 | -0.165 and -0.106 | 0.266 and -0.244 | 0.189 and -0.172 | -0.429 and -0.258 | -0.192 and 0.227 | -0.34 and 0.406 | -1.07 and 0.249 | 0.297 and 1.07 | -0.813 and 0.143 | -0.277 and 0.2 | -2.79 and -0.188 | -0.998 and 0.452 | -0.179 and 0.403 | 0.604 and 0.301 | -0.625 and 0.747 | 0.753 and -0.487 | -0.781 (inactive) and -1.8 (inactive)
3 | CCOC(=O)c1ccc(NC(=O)O[C@H]2[C@H](OC(=O)Nc3ccccc3)[C@H](OC(=O)Nc3ccccc3)[C@@H](OC)O[C@@H]2CO)cc1 | 0.783 and 0.754 | 1.13 (inactive) and 0.14 (inactive) | 0.583 and 0.228 | 0.121 and -0.0858 | 0.46 and 0.771 | 2.66 and 2.3 | 0.708 and 1.11 | 1.31 and 1.3 | 0.292 and 0.142 | 1.19 and 1.15 | 1.27 and 1.9 | 1.21 and 1.23 | 0.495 and 1.09 | 0.982 and 0.709 | 1.27 and 1.31 | 1.19 and 0.806 | -0.469 and -0.781 | 0.551 and 1.15 | 0.96 and 1.22 | 0.197 (inactive) and -0.2 (inactive)
4 | C=CCN(C(=O)C1N(CCCCCCO)C(=O)C2C(C(=O)O)C3C=CC21O3)C(C)(C)C (stereo not given) | -0.171 and -1.11 | 0.148 (inactive) and -0.707 (inactive) | -0.695 and -0.55 | -0.217 and -0.192 | 0.987 and 0.958 | -0.712 and 0.0575 | -0.729 and -0.646 | -1.73 and -0.275 | -4.11 and -4.07 | -0.974 and -2.94 | -1 and 0.0369 | -1.24 and -0.385 | -0.837 and -0.881 | -4.96 and -2.32 | -1.88 and -2.11 | -1.42 and -1.7 | 0.219 and 0.389 | -2.49 and -1.84 | -0.75 and -0.561 | -1.04 (inactive) and -0.426 (inactive)
5 | CCN1C(=O)[C@H]2[C@H]3[C@H](O)[C@H](O)CC(=NOC[C@@H](O)COCc4ccco4)[C@@H]3CC[C@H]2C1=O | -0.423 and 0.677 | -1.03 (inactive) and -0.471 (inactive) | -0.161 and -0.0026 | -0.17 and -0.234 | -0.473 and 0.753 | -0.945 and 0.351 | -0.0847 and -0.0256 | -0.368 and 0.0907 | 1.54 and 0.0802 | -0.716 and 0.422 | -0.48 and 2.77 | -1.11 and -1.61 | -0.406 and -0.591 | -0.852 and -0.943 | 1.34 and -0.205 | 1.66 and -0.129 | -0.254 and -1.57 | 1.44 and 0.31 | -0.559 and -0.746 | -0.0037 (inactive) and 0.33 (inactive)
